From PubChem BioAssay
A selection: hits, their analogues and other compounds. The true share with any hit is near 3.4%.
TRPM1 prom inh: MITF TRPM1 promoter inhibition in SK-MEL-5 cells | SK-MEL-5 TRPM1 promoter luciferase, 24 h | AID 488899 | hit rate 0.83% among 330,000 | inhibition, % at 12.5 µM;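 active = mean inhibition across replicates of 60% or more, whatever share of single replicates reaches that level; inconclusive = some that reach 60%, reason not given; inactive = mean inhibition across replicates below 60%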
TROY NFkB inh: TROY signaling inhibition; Q293 LMP1-TROYcd NF-kB luciferase reporter, 4 h; hit rate 0.98% among 360,000; inhibition, % at 10 µM;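 active = compounds whose plate-normalised and pattern-corrected inhibition of the luciferase reporter signal at the single screening dose is 50% or more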
EBV LMP1 NFkB: reduces LMP1-driven NF-kappaB luciferase signal; LMP1-induced NF-kappaB luciferase reporter cells, luminescence; inhibition, % at 12.5 µM; hit rate 0.69% among 350,000; AID 504558; in the data active = inhibition above about 41%; inconclusive = no clear call, values can overlap the other calls
Shn3 3UTR inh: inhibitors of Schnurri-3 3'UTR reporter in osteoblasts | AID 588674 | Clone20 osteoblast Shn3 3'UTR firefly luciferase, 24 h | hit rate 0.52% among 360,000 | inhibition, % at 12.5 µM;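 active = mean inhibition of at least 75% with every replicate also reaching 75%; inconclusive = mean inhibition at least 75% but some replicate below; inactive = mean inhibition below 75%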
HIF-2a block: blocks HIF-2a reporter activity; 786-0 RCC cells HIF-2a reporter, luciferase luminescence, overnight; AID 624352; inhibition, % at 18.8 µM; hit rate 0.72% among 360,000;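 active = inhibition of the luminescence signal of 40% or more relative to plate controls, in a single-dose primary screen at 18.75 µM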
TWEAK-Fn14 inh: TWEAK-Fn14 signaling inhibition; TWEAK-stimulated Fn14 reporter cells, luciferase luminescence, 8 h; AID 1159606; hit rate 2% among 360,000; inhibition, % at 10 µM; in the data active = inhibition above about 50%
Of the large screens only hits and unclear results are named; the others gave an inactive call.

Cc1cccc(-n2cnc3cc(C(=O)NCC4CCCO4)ccc32)c1 (stereo not drawn)	none (no result: TRPM1 prom inh)
COc1ccccc1CNc1nc(NCc2ccccc2OC)c2sccc2n1	TROY NFkB inh 56.9, Shn3 3UTR inh 86.5 (no result: TRPM1 prom inh, EBV LMP1 NFkB)
CN(CC(=O)O)S(=O)(=O)c1cc(Cl)ccc1Cl	TROY NFkB inh 57
O=S(=O)(c1ccc(-c2csc(Nc3ccc(Br)cc3)n2)cc1)N1CCCC1	TWEAK-Fn14 inh 60.9
O=[N+]([O-])c1ccc(-n2nnnc2-c2ccccc2)cc1	none
CC(=O)N(C)c1ccc(OCC(O)Cn2c3ccc(Cl)cc3c3cc(Cl)ccc32)cc1 (stereo not drawn)	TROY NFkB inh 62.9
Cn1cnnc1SCC(=O)OCN1C(=O)c2ccccc2C1=O	none
CC(=O)CSc1ccc(-c2nc3ccccc3[nH]2)cn1	TWEAK-Fn14 inh 69
O=C(Cn1cc(F)c(=O)[nH]c1=O)c1ccco1	none (no result: TRPM1 prom inh)
CC(=O)/C=C/c1ccccc1O	EBV LMP1 NFkB 51.5
COc1cccc2oc3ccc(C#CC4(N)CCCCC4)cc3c(=O)c12	none
O=[N+]([O-])c1ccc(N=Nc2ccc(O)c3ccccc23)cc1	TWEAK-Fn14 inh 69
Cc1nc2cc(NCc3nc4ccccc4n3Cc3ccccc3)ccc2n1C	TROY NFkB inh 87, TWEAK-Fn14 inh 90
Oc1ccc(/C=C/c2ccc3ccccc3n2)cc1	TRPM1 prom inh 70, TROY NFkB inh 74, EBV LMP1 NFkB 48, TWEAK-Fn14 inh 92
O=C(O)c1cccc(N/N=C/c2ccc(OC(F)(F)F)cc2)c1	TRPM1 prom inh 73.6
O=C(O)[C@H](Cc1ccccc1)N1C(=O)c2c(Cl)c(Cl)c(Cl)c(Cl)c2C1=O	none (no result: TRPM1 prom inh)
O=C(N/C(=C/c1ccccc1F)C(=O)N1CCCCC1)c1ccccc1	none (no result: TRPM1 prom inh)
COc1cccc2c1C(=O)c1c(O)c3c(c(O)c1C2=O)C[C@](O)(C(C)=O)C[C@H]3O[C@@H]1C[C@@H](N)[C@@H](O)[C@@H](C)O1	TRPM1 prom inh 88, TROY NFkB inh 77, EBV LMP1 NFkB 91, Shn3 3UTR inh 94, TWEAK-Fn14 inh 97
Cc1cc(C)n(C2CCCCC2OC(=O)c2ccccc2)n1 (stereo not drawn)	none
Cc1ccc(/C=N/Nc2cn[nH]c(=O)n2)o1	none
CCCC(=O)NC(NC(=S)Nc1ccc(N=Nc2ccccc2)cc1)C(Cl)(Cl)Cl (stereo not drawn)	TWEAK-Fn14 inh 76
COc1ccc(/C=N/NC(=S)Nc2cccc(C(=O)O)c2)cc1	TWEAK-Fn14 inh 50.0
O=C(OCc1cn([C@H]2CN(Cc3cccs3)[C@@H](c3ccc(Cl)cc3)C[C@@H]2O)nn1)c1ccccc1	none (no result: TRPM1 prom inh)
COc1cc(Cl)c(C)cc1NC(=O)Cc1cccs1	none
COc1ccc(NC(=O)CCC(=O)N/N=C/c2ccc([N+](=O)[O-])s2)cc1	TRPM1 prom inh 72.2
O=C(COC(=O)Cc1cccc(F)c1)NC(=O)NC1CCCCC1	none
C=C(CN(C)C)C(=O)c1cc(C)ccc1C	TRPM1 prom inh 106.3, Shn3 3UTR inh 94.9, HIF-2a block 90.4
Cn1cccc1C(=O)NCCc1ccccc1	TWEAK-Fn14 inh 56.0
O=C(NCCN1CCCC1)c1ccccc1Cl	none
Cc1[nH]n(-c2ccccc2)c(=O)c1N=Nc1ccccc1O	Shn3 3UTR inh 85.0
Cc1ccc2occ(/C=N/NC(=O)c3ccccc3Br)c(=O)c2c1	TWEAK-Fn14 inh 71.3
CC(=O)Nc1ccc(-c2ccnc3c2CC(C)(C(=O)Nc2cccc(Oc4ccccc4)c2)O3)cc1 (stereo not drawn)	none (no result: TRPM1 prom inh, EBV LMP1 NFkB)
Clc1ccc(-n2nnnc2-c2cnc(-c3ccncc3)nc2-c2cccs2)cc1	none
O=C(O)CSc1nnc(NC(=O)c2ccc3c(c2)OCO3)s1	HIF-2a block 40.8
COc1ccc2nc(C)cc(SCC(=O)N/N=C/c3ccccc3)c2c1	none
O=C(/C=C/c1ccco1)NCC1COc2ccccc2O1 (stereo not drawn)	none
O=C(c1ccc(S(=O)(=O)N2CCOCC2)cc1)N1CCOCC1	none
COc1ccc(CN(C(=O)CSc2nnc(-c3ccc(F)cc3)o2)c2ccc(F)cc2)cc1	Shn3 3UTR inh 88.2
COc1cccc(/C=C2/SC(=S)N(CCC(=O)N3CCOCC3)C2=O)c1	none
COC(=O)c1cccc(NC(=O)/C=C/c2ccc3c(c2)OCO3)c1	HIF-2a block 49.9
CC(=NNc1ccc2ccccc2n1)c1ccccc1O	TROY NFkB inh 74, HIF-2a block 43, TWEAK-Fn14 inh 100 (no result: TRPM1 prom inh)
COc1cccc(/C=C(\C#N)c2nc3ccccc3[nH]2)c1OCC(=O)O	TWEAK-Fn14 inh 99 (no result: TRPM1 prom inh)
O=C(CC1SC(=Nc2cccc3ccccc23)N(Cc2ccccn2)C1=O)Nc1ccccc1Br (stereo not drawn)	none
O=C(NC12CC3CC(CC(C3)C1)C2)c1ccc(-c2cccc(Cl)c2)o1	TROY NFkB inh 73, TWEAK-Fn14 inh 68
Cc1ccc(S(=O)(=O)c2nc(Nc3nccs3)sc2Cl)cc1	TROY NFkB inh 51.7
CCN(CC(=O)Nc1c(F)cccc1F)C(=O)CCN1C(=O)C2CCCCC2C1=O (stereo not drawn)	none
CCCCC(=O)/C=C/n1c(=S)oc2ccccc21	TWEAK-Fn14 inh 95.6
C#CCOCCOCCOCCNc1nc(N2CCN(C(=O)CCCCCCCCCCNC(=O)[C@H]([C@@H](C)CC)n3cc(CCCCN=C(N)N)nn3)CC2)nc(N2CCN(C(=O)CCCCCCCCCCNC(=O)[C@@H]([C@H](C)O)n3cc(C)nn3)CC2)n1	TRPM1 prom inh 65
CC(=O)C1(C)CCC2C3C=C(C)C4=CC(=O)CCC4(C)C3CCC21C (stereo not drawn)	Shn3 3UTR inh 87.1
COc1cc(C)c(NC(=O)c2cccc(S(=O)(=O)N3CCCC3)c2)cc1OC	none
O=C(Cc1ccc(Cl)cc1Cl)OCC(=O)N1CCCCC1	none
CCOc1nc(NCCc2ccc(OC)c(OC)c2)nc(N2CCN(c3ccc(OC)cc3)CC2)n1	none
CCC(C)[C@H]1CNCCN1CCc1cc(C(F)(F)F)cc(C(F)(F)F)c1 (stereo partly drawn)	none
CSCC[C@@H](C(=O)Nc1ccc2c(c1)OCCO2)N1Cc2ccccc2C1=O	none (no result: TRPM1 prom inh)
COc1ccc(C2CC3(O)CC(C#N)(C(=O)N3)C2(C#N)C#N)cc1 (stereo not drawn)	TROY NFkB inh 82, TWEAK-Fn14 inh 91
O=C(Nc1nc(-c2ccc(S(=O)(=O)N3CCCC3)cc2)cs1)C1COc2ccccc2O1 (stereo not drawn)	TWEAK-Fn14 inh 60.8
Cc1[nH]n(-c2nc(-c3ccc(Cl)cc3)cs2)c(=O)c1N=Nc1ccc(O)cc1	Shn3 3UTR inh 90.4, TWEAK-Fn14 inh 87.7
Cc1cccc(CN(C)C[C@@H]2OCc3cnnn3CCCC(=O)N([C@H](C)CO)C[C@H]2C)c1	none (no result: TRPM1 prom inh)
